Screening data as filed in PubChem BioAssay.
GLP1R inv ag: qHTS of GLP-1 Receptor Inverse Agonists (Inhibition Mode) | Glucagon-like peptide 1 receptor (Homo sapiens), P43220 | HEK293 GLP-1R CRE-luciferase, luminescence, 24 h; GLP-1R form is constitutively active | Potency, µM (series often up to 38.3 µM), without a hit: at the highest dose activity change, negative = inhibition, usual class: inhibitors | 410,000 compounds, 1.6% hits | AID 624417, 2012; note: potency is the fitted concentration of half-maximal effect; % is set by controls: 0 for no effect and ±100 for the full control effect; nearly all actives have a fitted effect of over 55% in size
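Constitutively active GLP-1R drives a cAMP-responsive luciferase in stably transfected HEK293 cells; test compounds are added after overnight (12 h) attachment and left 24 hr, and signal loss in luminescence marks inhibition.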
GLP1R ag: qHTS of GLP-1 Receptor Agonists. 380,000 compounds, 0.007% hits. HEK293 GLP-1R CRE-luciferase, luminescence, 4-6 h; cells express a hypersensitive GLP-1R form. AID 624172, 2012. Potency, µM (top dose mostly 45.6 µM), without a hit: at the highest dose activation, most hits filed as activators; note: potency is the fitted concentration of half-maximal effect; % of control where 0% means no effect
PTHR1 ag: qHTS for PTHR1 Agonists: Primary Screen | Parathyroid hormone/parathyroid hormone-related peptide receptor (Homo sapiens), Q03431 | HEK293 GP2 PTHR1 cells, GloSensor cAMP luminescence, 1 h | Potency, µM (series often up to 115 µM), for inactives: at the top dose activation, hits mostly activators | 410,000 compounds, 0.075% hits | AID 743266, 2014; note: potency is the fitted concentration of half-maximal effect; nearly all actives have a fitted effect of over 55% in size
Target sequence (Q03431 whole entry, looked up): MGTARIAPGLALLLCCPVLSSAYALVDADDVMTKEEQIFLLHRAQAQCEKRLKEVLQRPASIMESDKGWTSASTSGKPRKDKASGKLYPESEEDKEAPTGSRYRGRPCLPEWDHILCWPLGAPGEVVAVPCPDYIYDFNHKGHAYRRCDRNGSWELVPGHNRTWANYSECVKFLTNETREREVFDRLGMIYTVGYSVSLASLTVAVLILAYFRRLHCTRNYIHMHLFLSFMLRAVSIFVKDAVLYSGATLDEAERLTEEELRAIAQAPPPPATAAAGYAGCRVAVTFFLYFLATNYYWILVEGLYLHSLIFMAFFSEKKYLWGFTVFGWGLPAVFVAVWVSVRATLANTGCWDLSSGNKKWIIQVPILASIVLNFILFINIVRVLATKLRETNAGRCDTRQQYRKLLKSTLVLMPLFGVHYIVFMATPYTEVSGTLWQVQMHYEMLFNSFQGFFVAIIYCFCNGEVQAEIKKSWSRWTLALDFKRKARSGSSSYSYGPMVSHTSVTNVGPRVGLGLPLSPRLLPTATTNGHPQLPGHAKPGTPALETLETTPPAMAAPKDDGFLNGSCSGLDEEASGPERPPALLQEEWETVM
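HEK-293-derived GP2 cells expressing PTHR1 and a GloSensor cAMP reporter, 3,000/well, plated overnight, given luciferin plus IBMX (each 0.5 mM as added) for 1 h at 37 °C, then compound for 1 h at 37 °C. Luminescence was read after 15 min at room temperature.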
TSHR antag: Antagonists of the Thyroid Stimulating Hormone Receptor: HTS campaign | Thyrotropin receptor (Homo sapiens), P16473 | TSHR-expressing cells, TSH-stimulated cAMP HTRF, 2 h; hits give low values | activity change, negative = inhibition, % at 11.5 µM | 330,000 compounds, 0.2% hits | AID 504810, 2011;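 active = activity change below a set negative limit, meaning inhibition stronger than a set level, cut at about -70% in these data; inconclusive = activity change between two set negative limits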; note: % is set by controls: 0 for no effect and ±100 for the full control effect
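TSHR-expressing cells were treated with compounds, then stimulated with TSH at EC80 (4nM final) for 2 hours at 37 deg C. Cellular cAMP was measured by HTRF competition between lysate cAMP and cAMP-d2 for a cryptate-labelled anti-cAMP antibody.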
HEK293 tox: qHTS of GLP-1 Receptor Inverse Agonists: Cytotox Screen. Potency, µM (top dose mostly 38.3 µM), for the others: at the top dose activity change, negative = inhibition, actives largely listed as inhibitors. AID 624418, 2012. HEK293 cAMP-luciferase reporter cells, luminescence, 24 h. 410,000 compounds, 0.13% hits;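 note: loss of luciferase light is scored as toxicity; potency is the fitted concentration of half-maximal effect; % is set by controls: 0 for no effect and ±100 for the full control effect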
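Seeding density was 200 cells/uL; after overnight-length (12 h) culture, 23 nL compounds went on for 24 h at 37 °C. Readout used a luciferase detection reagent, luminescence taken after 12 min at room temperature.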
Starred values were filed as active, the others as inactive; i = inactive; ? = inconclusive; nt = not tested or not shown; [ ] = another dose, or the depositor's remark. Shown are actives, neighbours in structure and some others; about 1.8% of the full set was active somewhere. Unless noted, calls come from the whole dose curve; as a rule, active = well fitted curve in the direction sought with a large enough effect; inconclusive = small, poorly fitted or top-dose-only effect, or another doubt; inactive = no such curve, though single readings can be large; an effect the other way counts as inactive or inconclusive.

SMILES	GLP1R inv ag	GLP1R ag	PTHR1 ag	TSHR antag	HEK293 tox
COc1ccc(Cn2c(O)c(C=Nc3ccc(O)cc3)c3ccccc3c2=O)cc1	8.9µM*	0%	-3%	-14	-4%
COc1cc(CNCCN2CCOCC2)ccc1OCc1ccc(Cl)cc1Cl	3.2µM*	-12%	i	8	-29%
CC(=O)Nc1ccc(SC[C@H](C)CN2CC[C@H](C(C)(C)C)CCC2=O)cc1	10µM*	4%	-89%	-16	-32%
N#CC1(Cc2ccccc2)c2ccccc2C=CN1C(=O)c1ccccc1 (centres undefined)	8.9µM*	-6%	-10%[57.5 µM]	-1	8%
CCSc1nc(-c2cccc(Cl)c2)nc2c1Cc1c(CO)cnc(C)c1O2	6%	nt	6%	nt	-11%
COc1ccc(-c2csc(NC(=O)c3ccccc3NS(=O)(=O)c3ccc(C)cc3)n2)cc1	4.5µM*	-30%	-96%	-82*	5%
Cc1ccc(CC#N)c(-c2c(CC#N)ccc(C)c2C)c1C	?	13%	-27%	nt	6%
CC(NCC(=O)Nc1cc(S(=O)(=O)N2CCOCC2)ccc1Cl)c1ccc(Cl)cc1Cl (centres undefined)	5.6µM*	0%	-32%	-2	-16%
Oc1c(CN2CCc3ccccc3C2)cc(Cl)c2cccnc12	?	-2%	22µM*	8	?
COc1cc(CNCCN2CCOCC2)ccc1OCc1cccc(Cl)c1	?	17%	-7%[57.5 µM]	4	-13%
CC(C)NCC#CCOc1ccc(Cl)cc1	?	-5%	i	-9	7%
O=C(Nc1ccc(F)cc1F)c1ccc(CN2CC(=O)N3CCCCC3C2=O)cc1 (centres undefined)	4%	nt	?	nt	-1%
COc1ccc(/C=N/NC(=O)c2cc(C(C)(C)C)[nH]n2)cc1COc1ccc(F)cc1F	6.3µM*	-6%	-28%	-3	?
CC(C)c1ccc(C(=O)Nc2ccc(-c3nc4ccccc4s3)c(Cl)c2)cc1	-4%	nt	-2%	nt	-1%
O=C(Cc1ccc(Cl)cc1)c1c[nH]c(C(=O)NCc2cccnc2)c1	2.8µM*	-7%	i	6	?
Cc1nc(N2CCCCC2C)c2c(C)c(C(=O)Nc3cccc(C(F)(F)F)c3)sc2n1 (centres undefined)	10µM*	4%	-23%	-7	?
CCOC(=O)COc1ccc([N+](=O)[O-])cc1-c1ccnc2cc(-c3ccc(Cl)cc3)nn12	0%	-2%	i	nt	-4%
Cc1ccc(C)c(C(C)NC(=S)NC2CCCCC2)c1 (centres undefined)	2.8µM*	1%	-8%	-3	-25%
O=C(Cc1ccccc1)NNC(=O)Nc1cccc(Cl)c1	?	-9%	i	9	2%
Cc1cccc(OCC(=O)NC2CCCc3ccccc32)c1C (centres undefined)	2µM*	13%	-3%	-4	25%
CCOC(=O)C1(CCOc2ccccc2)CCN(Cc2nccn2CC)CC1	10µM*	20%	-9%	-3	?
N/C(Cc1ccccc1)=N\OC(=O)c1cccc2ccccc12	13µM*	?	7%	-13	10µM*
Cc1cccc(C)c1NC(=O)CC12CCCN1CCC2	nt	-1%	nt	nt	nt
FC(F)(F)c1ccc(/C=N/N2CCN(Cc3cccc4ccccc34)CC2)cc1	-1%	0%	-16%	2	4%
